# In PubChem BioAssay:
# The source made the active and inactive calls. Unless noted, no stated cut-off is given here; in the data, active means inhibition above about 80%; inactive means the rest.
# Key:
# [1] = compounds altering circadian rhythm period length – cell-based, LOPAC library, luminescence reporter (AID 2774; call rule not given here;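 further: values are relative to mean of DMSO wells on each plate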); conditions: circadian reporter cells, at 7 µM, actives lie on both sides
# [2] = growth inhibition, single agent or in combination, cell-based, chromothripsis tumors, cisplatin or BGB combos (AID 1671449); conditions: LFS_MB_P medulloblastoma cells;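 further: cells exposed for 96 hours; 0% = vehicle DMSO and 100% = killing by high DMSO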
# [3] = growth inhibition, single agent and combos, cell-based, chromothripsis tumors, cisplatin or BGB combos (AID 1671450); conditions: HDN33 neuroblastoma cells, stronger effect = higher value;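 further: cells exposed to compound for four days; 0% = vehicle DMSO and 100% = cell killing by high DMSO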
# [4] = growth inhibition, single agents and combos, ICB984, cell-based, cisplatin or BGB combos, synergistic combos for chromothripsis tumors (AID 1671451; call rule not given here;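 further: cells exposed for 96 hours before readout; 0% = vehicle DMSO and 100% = killing by high DMSO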); conditions: ICB984 medulloblastoma cells, drug combinations, stronger effect = higher value
# [5] = growth inhibition, single agents and combos, LFS_MB_1R, cell-based, cisplatin or BGB combos, synergistic combos for chromothripsis tumors (AID 1671452); conditions: LFS_MB_1R medulloblastoma cells, stronger effect = higher value;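 further: cells exposed for 96 hours before readout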
# [6] = growth inhibition, single agents and combos, HTB85, cell-based, BGB or cisplatin IC20 combos, synergistic combos for chromothripsis tumors (AID 1671453); conditions: HTB85 osteosarcoma cells, drug combinations, stronger effect = higher value;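 further: cells exposed for 96 hours before readout; 0% = vehicle DMSO and 100% = high DMSO killing control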
# [7] = growth inhibition, single agents and combos, CRL2098, cell-based, BGB or cisplatin IC20 combos, synergistic combos for chromothripsis tumors (AID 1671454); conditions: CRL2098 osteosarcoma cells, drug combinations, stronger effect = higher value;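 further: cells exposed for 96 h before readout; 0% = vehicle DMSO and 100% = killing by high DMSO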
# [8] = growth inhibition, single agents and combos, HD-MB03, cell-based, BGB or cisplatin IC20 combos, synergistic combos for chromothripsis tumors (AID 1671455; in the data active means inhibition above about 83%;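 further: 0% = vehicle DMSO and 100% = high DMSO as cytotoxic control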); conditions: HD-MB03 medulloblastoma cells, stronger effect = higher value
# [9] = growth inhibition, single agents and combos, UWB1.289, cell-based, BGB or cisplatin combos, synergistic combos for chromothripsis tumors (AID 1671456); conditions: UWB1.289 ovarian carcinoma cells, stronger effect = higher value;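 further: cells exposed to compound for four days; 0% = vehicle DMSO and 100% = killing by high DMSO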
# [10] = growth inhibition, single agents and combos, LFS_MB_2R, cell-based, cisplatin combos, synergistic combos for chromothripsis tumors (AID 1671457); conditions: LFS_MB_2R medulloblastoma cells, stronger effect = higher value;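 further: cells exposed to compound for four days before readout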
# [11] = growth inhibition, MDA-MB-436, cell-based, BGB or cisplatin combos, synergistic combos for chromothripsis tumors (AID 1671458; call rule not given here;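 further: cells exposed for 96 hours; 0% = vehicle DMSO and 100% = killing by high DMSO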); conditions: MDA-MB-436 breast carcinoma growth inhibition, drug combinations, stronger effect = higher value
# [12] = UWB1.289_BRCA1 ovarian cancer growth, cell-based, BGB or cisplatin combinations (AID 1671459); conditions: UWB1.289 BRCA1 ovarian carcinoma, drug combinations, stronger effect = higher value
# [13] = drug combination toxicity in non-malignant astrocytes – cell-based, BGB or cisplatin IC20 combos, cytotoxicity control for chromothriptic childhood tumor combination screen (AID 1671460); conditions: Human astrocytes, viability inhibition, drug combinations, at 0.5 µM, stronger effect = higher value;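 further: cells exposed to compounds for 96 hours before viability readout; 0% = vehicle and 100% = killing control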
# [14] = BT084 cell growth, single and combined drugs, ICGC_MB145, cisplatin and BGB IC40 combos (AID 1671461); conditions: BT084 medulloblastoma cells, drug combinations, stronger effect = higher value;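 further: cells exposed to drugs for 96 hours; 0% = vehicle DMSO and 100% = high DMSO full killing control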
# [15] = RCMB18 cell growth, single agent and combined, cisplatin and BGB IC40 combos (AID 1671462); conditions: RCMB18 medulloblastoma cells, stronger effect = higher value;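 further: cells exposed to compound for four days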
# [16] = measured here: combination with BGB IC40, at 0.05 µM
# [17] = measured here: combination with cisplatin, at 0.5 µM
# [18] = measured here: combination with cisplatin, at 5 µM
structure (smiles),measurement,setting,value
C[C@]12CC[C@H]3[C@@H](CCC4C[C@H](O)CC[C@@]43C)[C@@H]1CC[C@@H]2O (stereo partly specified),period change,[1],0.065 h (inactive)
COc1cc(C2c3cc4c(cc3C(O)C3COC(=O)C23)OCO4)cc(OC)c1OC (stereo unspecified),inhibition,"[2]; at 0.5 µM, stronger effect = higher value",9.19% (inactive)
same,inhibition,"[2]; measured here: combination with BGB IC20, at 0.005 µM",-13.4%
same,inhibition,"[2]; measured here: combination with BGB IC40, at 0.005 µM",-36%
same,inhibition,[2]; [16],14.5%
same,inhibition,"[2]; measured here: combination with cisplatin, at 0.5 µM, stronger effect = higher value",-15.6%
same,inhibition,"[2]; measured here: combination with cisplatin, at 5 µM, stronger effect = higher value",45.9%
same,inhibition,"[3]; BGB combo, at 5 µM",67.6%
same,inhibition,[3]; at 0.5 µM,76.5% (inactive)
same,inhibition,"[3]; cisplatin combo, at 5 µM",70.5%
same,inhibition,"[3]; measured here: with BGB IC20 combination, at 0.5 µM",69.9%
same,inhibition,"[3]; measured here: with cisplatin IC20 combination, at 0.5 µM",66.6%
same,inhibition,"[3]; single agent, at 5 µM",91.8%
same,inhibition,"[4]; BGB IC20 combo, at 0.005 µM",44.2%
same,inhibition,"[4]; BGB IC40 combo, at 0.005 µM",19.6%
same,inhibition,"[4]; BGB IC40 combo, at 0.05 µM",10.9%
same,inhibition,[4]; at 0.5 µM,-21.6% (inactive)
same,inhibition,"[4]; cisplatin combo, at 0.05 µM",7.4%
same,inhibition,"[4]; cisplatin combo, at 0.5 µM",-22.1%
same,inhibition,"[4]; cisplatin combo, at 5 µM",19.8%
same,inhibition,"[4]; measured here: 5 uM single agent, at 5 µM",19.6%
same,inhibition,[5]; at 0.5 µM,38.7% (inactive)
same,inhibition,[5]; [16],42.5%
same,inhibition,[5]; [17],54.6%
same,inhibition,[5]; [18],60.9%
same,inhibition,[6]; at 0.5 µM,72.2% (inactive)
same,inhibition,"[6]; measured here: with BGB IC20, at 0.5 µM",55.2%
same,inhibition,"[6]; measured here: with BGB IC20, at 5 µM",54%
same,inhibition,"[6]; measured here: with cisplatin IC20, at 0.5 µM",72.6%
same,inhibition,"[6]; measured here: with cisplatin IC20, at 5 µM",73%
same,inhibition,"[6]; single agent, at 5 µM",89.8%
same,inhibition,[7]; at 0.5 µM,38.6% (inactive)
same,inhibition,"[7]; measured here: combination with BGB at IC20, at 0.5 µM",34.3%
same,inhibition,"[7]; measured here: combination with cisplatin at IC20, at 0.5 µM",46.2%
same,inhibition,[8]; at 0.5 µM,83.8% (active)
same,inhibition,"[8]; measured here: combo with BGB at IC20, at 0.5 µM",82.3%
same,inhibition,"[8]; measured here: combo with cisplatin at IC20, at 0.5 µM",76.1%
same,inhibition,[9]; at 0.5 µM,44.8% (inactive)
same,inhibition,"[9]; measured here: inhibition with BGB combination, at 0.05 µM",11.9%
same,inhibition,"[9]; measured here: inhibition with cisplatin combination, at 0.05 µM",39.3%
same,inhibition,[10]; at 0.5 µM,33.5% (inactive)
same,inhibition,[10]; [17],48.6%
same,inhibition,[10]; [18],47.1%
same,inhibition,[11]; at 0.5 µM,69.7% (inactive)
same,inhibition,"[11]; measured here: BGB combination, at 0.5 µM",58.4%
same,inhibition,"[11]; measured here: BGB combination, at 5 µM",53.6%
same,inhibition,"[11]; measured here: cisplatin combination, at 0.5 µM",72.1%
same,inhibition,"[11]; measured here: cisplatin combination, at 5 µM",74.9%
same,inhibition,"[12]; BGB combination, concentration series, at 5 µM",71.3%
same,inhibition,[12]; at 0.5 µM,57.4% (inactive)
same,inhibition,"[12]; cisplatin combination, concentration series, at 5 µM",70.5%
same,inhibition,[13],85.4% (active)
same,inhibition,[13]; measured here: combo with BGB IC20,85.6%
same,inhibition,[13]; measured here: combo with cisplatin IC20,76.9%
same,inhibition,[14]; at 0.5 µM,45.2% (inactive)
same,inhibition,"[14]; cisplatin combination, at 0.5 µM",43.7%
same,inhibition,"[14]; cisplatin combination, at 5 µM",48.4%
same,inhibition,"[14]; measured here: BGB IC40 combination 0.05 uM, at 0.05 µM",22.9%
same,inhibition,"[14]; single agent, at 5 µM",62.7%
same,inhibition,[15]; at 0.5 µM,21.7% (inactive)
same,inhibition,"[15]; cisplatin combo, at 5 µM",29.2%
